Results filed as inconclusive are left out. Calls of active or inactive are those of the source. Unless noted, calls follow the shape of the full dose curve.
What was measured:
[1] = qHTS for Inhibitors of the Functional Ribonucleoprotein Complex (vRNP) of Lassa (LASV) Arenavirus: LASV Primary Screen - GLuc reporter signal (AID 1347082; calls by dose curve; tested in HEK293 reporter line; also: nearly all actives have a fitted effect of over 60% in size; also: potency is read from the fitted curve at half-maximal effect)
[2] = qHTS for Inhibitors of the Functional Ribonucleoprotein Complex (vRNP) of Lassa (LASV) Arenavirus: Viability assay - alamar blue signal for LASV Primary Screen (AID 1347083; calls by dose curve; tested in HEK293 reporter line; also: potency is read from the fitted curve at half-maximal effect; nearly all actives have a fitted effect of over 80% in size)
[3] = Cytotoxicity counterscreen for inhibitors of SARS-CoV-2 cell entry (AID 1645845); also: potency is read from the fitted curve at half-maximal effect; nearly all actives have a fitted effect of over 50% in size
In short: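 HEK293-ACE2 cells (Expi293F stably expressing human ACE2) seeded overnight, then compound for 1 h plus 48 h at 37C. Viability as ATP content by luminescence; normalized to wells with cells and media-only wells.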

[4] = molecular target: Estrogen receptor (Homo sapiens) (UniProt P03372); experiment: qHTS assay for small molecule antagonists of estrogen receptor alpha signaling (AID 588513; active = well fitted curve in the direction sought with a large enough effect in the signal ratio, with a control signal flat, not every such curve was filed as active; the % refers to the signal ratio; also: % is scaled to controls: 0 for no effect and ±100 for the full control effect)
In short: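 Antagonist mode: inhibition of 0.5 nM 17-beta-estradiol-driven beta-lactamase reporter in HEK 293 ER-alpha-UAS-bla cells, 18 h at 37C, CCF4 readout after 2 h at RT. Normalised to estradiol and DMSO; titration fitted to Hill.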

[5] = molecular target: Androgen receptor (Homo sapiens) (UniProt P10275); experiment: qHTS assay for small molecule agonists of androgen receptor signaling (AID 588515; active = well fitted curve in the direction sought with a large enough effect in the signal ratio, with a control signal flat; the % refers to the signal ratio; also: % is scaled to controls: 0 for no effect and ±100 for the full control effect); settings: AR-UAS-bla HEK293, beta-lactamase ratio, agonist 16 h; stronger effect = higher value
In short: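 EC50 and efficacy came from Hill fits of titrations (up to 92 uM) normalized to 30 nM R1881 as 100% and DMSO as 0%. Compound exposure was 16 h at 37 C on AR-UAS-bla HEK293 cells, with a 405/460/530 nm CCF4 fluorescence read.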

[6] = molecular target: Androgen receptor (Homo sapiens) (UniProt P10275); experiment: qHTS assay for small molecule antagonists of androgen receptor signaling (AID 588516; active = well fitted curve in the direction sought with a large enough effect in the signal ratio, with a control signal flat, not every such curve was filed as active; the % refers to the signal ratio; also: % is scaled to controls: 0 for no effect and ±100 for the full control effect)
In short: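 Antagonist mode: inhibition of R1881-stimulated (10 nM final) bla reporter in GeneBLAzer AR HEK 293 cells, 16 h at 37C, compounds titrated. IC50 and efficacy from Hill-equation fits of 405/460–530 nm FRET ratios.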

[7] = molecular target: Bile acid receptor (Homo sapiens) (UniProt Q96RI1); experiment: qHTS assay for small molecule antagonists of farnesoid X receptor signaling (AID 588526); also: % is scaled to controls: 0 for no effect and ±100 for the full control effect
In short: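 Antagonist mode: titrated compounds tested against chenodeoxycholic acid stimulation (normalized to 50 uM CDCA and DMSO) in GeneBLAzer HEK293T cells for 16 h. Beta-lactamase read by CCF4 fluorescence; IC50 from Hill fits.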

[8] = molecular target: Glucocorticoid receptor (Homo sapiens) (UniProt P04150); experiment: qHTS assay for small molecule agonists of glucocorticoid receptor signaling (AID 588532; active = well fitted curve in the direction sought with a large enough effect in the signal ratio, with a control signal flat; the % refers to the signal ratio;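 also: 100% = dexamethasone at 0.1 µM and 0% = DMSO only wells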); settings: HeLa MMTV-bla, beta-lactamase ratio, agonist, 18 h; stronger effect = higher value; percent of dexamethasone control, DMSO zero
In short: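 Cells were plated and rested 3-5 h at 37 C, compounds were added in titration and incubated 18 h, then CCF4 substrate was loaded for 2 h at RT before reading blue/green fluorescence. EC50 came from Hill-equation fitting.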

[9] = molecular target: Glucocorticoid receptor (Homo sapiens) (UniProt P04150); experiment: qHTS assay for small molecule antagonists of glucocorticoid receptor signaling (AID 588533; active = well fitted inhibition curve with a large enough effect in the signal ratio, with a control signal flat, not every such curve was filed as active; the % refers to the signal ratio)
In short: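 Antagonist-mode qHTS: compound titrations added to GRE-bla HeLa cells, then dexamethasone 2 nM final; 18 h, 37 C. CCF4 FRET fluorescence normalized to dexamethasone and DMSO; IC50 from Hill fit.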

[10] = qHTS assay for small molecule antagonists of peroxisome proliferator-activated receptor delta signaling (AID 588535; active = well fitted inhibition curve with a large enough effect in the signal ratio, with a control signal flat, not every such curve was filed as active; the % refers to the signal ratio;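 as to max response: cells co-treated with a PPAR-delta agonist as stimulator during compound exposure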); settings: HEK293T PPARd-UAS-bla, beta-lactamase FRET ratio, 18 h; 460 nm channel
In short: (§1)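 Antagonist-mode beta-lactamase reporter (GeneBLAzer PPAR-delta-UAS-bla) in HEK293T cells, 2% charcoal/dextran FBS, 4000 cells/well. Compound titrations, 18 h at 37 C; CCF4 ratio read, IC50 and efficacy from Hill fits.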

[11] = molecular target: Peroxisome proliferator-activated receptor delta (Homo sapiens) (UniProt Q03181); experiment: as above
In short: as §1

[12] = molecular target: Peroxisome proliferator-activated receptor gamma (Homo sapiens) (UniProt P37231); experiment: qHTS assay for small molecule agonists of peroxisome proliferator-activated receptor gamma signaling (AID 588536; active = well fitted curve in the direction sought with a large enough effect in the signal ratio, with a control signal flat, not every such curve was filed as active; the % refers to the signal ratio;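 also: 0% = DMSO basal wells and 100% = rosiglitazone at 2 µM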)
In short: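 Test agents, titrated, stimulated HEK293 UAS-bla cells overnight (16 h, 37 C). Substrate CCF4 was then added for two hours at room temperature before fluorescence reading.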

[13] = molecular target: Peroxisome proliferator-activated receptor gamma (Homo sapiens) (UniProt P37231); experiment: qHTS assay for small molecule antagonists of peroxisome proliferator-activated receptor gamma signaling (AID 588537; active = well fitted inhibition curve with a large enough effect in the signal ratio, with a control signal flat, not every such curve was filed as active; the % refers to the signal ratio;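 also: reporter cells co-stimulated with 50 nM rosiglitazone agonist during compound treatment; % of control where 0% means no effect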)
In short: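 PPARγ-UAS-bla HEK293 cells (3000/well) in 1% charcoal/dextran-stripped FBS are treated with compound, then stimulated with 50 nM rosiglitazone for 16 h at 37 °C. Read-out is CCF4 β-lactamase fluorescence after 2 h at RT. IC50 comes from Hill fits normalised to rosiglitazone and DMSO.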

[14] = qHTS assay for small molecule agonists of retinoid X receptor alpha signaling (AID 588544); settings: HEK293T RXRa-UAS-bla, beta-lactamase reporter, 18 h; 530 nm emission;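 as to activation: 0% = DMSO basal wells and 100% = reference agonist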
[15] = molecular target: Retinoic acid receptor RXR-alpha (Homo sapiens) (UniProt P19793); experiment: as above
[16] = molecular target: Thyroid hormone receptor beta (Homo sapiens) (UniProt P10828); experiment: qHTS assay for small molecule agonists of thyroid hormone receptor beta signaling (AID 588545)
In short: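 Cells (2500/well) were seeded, incubated 4 hrs at 37 C, dosed with a compound series, incubated 18 hrs, loaded with CCF4 dye for 2 hrs at RT, then read for fluorescence. Data were scaled between DMSO (0%) and 10 nM T3 (100%).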

[17] = qHTS assay for small molecule antagonists of retinoid X receptor alpha signaling (AID 588546; active = well fitted inhibition curve with a large enough effect in the signal ratio, with a control signal flat, not every such curve was filed as active; the % refers to the signal ratio); settings: HEK293T RXRa-UAS-bla, beta-lactamase ratio, antagonist mode; measured here: W530 green channel, cytotoxicity proxy
In short: (§2)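 Beta-lactamase reporter inhibition, read as CCF4 fluorescence ratio (ex 405, em 460/530 nm) after 2 h at RT. HEK293T UAS-bla cells, 2500/well, were stimulated with 9-cis-RA at 500 or 100 nM final alongside test compound for 18 h at 37 C.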

[18] = molecular target: Retinoic acid receptor RXR-alpha (Homo sapiens) (UniProt P19793); experiment: as above; settings: HEK293T RXRa-UAS-bla, beta-lactamase ratio, antagonist mode
In short: as §2

[19] = molecular target: Thyroid hormone receptor beta (Homo sapiens) (UniProt P10828); experiment: qHTS assay for small molecule antagonists of thyroid hormone receptor beta signaling (AID 588547; active = well fitted inhibition curve with a large enough effect in the signal ratio, with a control signal flat, not every such curve was filed as active; the % refers to the signal ratio); settings: TR-UAS-bla HEK293, beta-lactamase ratio, antagonist mode, 18 h
In short: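 TR-UAS-bla GripTite HEK293 cells in 2% charcoal/dextran FBS medium; compounds 0.59 nM to 92 uM with T3 at 0.4nM final, 18 h at 37 C. Beta-lactamase read by CCF4 fluorescence (460/530 nm); Hill fits gave IC50 and efficacy.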

[20] = qHTS assay for small molecule agonists of the antioxidant response element (ARE) signaling pathway (AID 651741; active = well fitted activation curve with a large enough effect in the signal ratio; the % refers to the signal ratio; also: % of control where 0% means no effect)
In short: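 CellSensor ARE-bla HepG2 cells (2,000/well) carrying ARE-driven beta-lactamase, exposed 16 h at 37 C. LiveBLAzer B/G FRET substrate added for 2 h at room temperature; fluorescence intensity read.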

[21] = qHTS assay for small molecule activators of the nuclear factor-kappa B (NF-kB) signaling pathway (AID 651749; active = well fitted activation curve with a large enough effect in the signal ratio; the % refers to the signal ratio; also: series mostly up to about 77 µM; % of control where 0% means no effect); settings: NF-kB-bla ME-180 cells, beta-lactamase FRET ratio, 16 h; activation: stronger effect = higher value
In short: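 NF-kB-bla ME-180 cells carrying a beta-lactamase reporter under an NF-kB response element, 2,000 cells/well, exposed to compound for 16 hr at 37C; FRET-based beta-lactamase fluorescence read-out of pathway activation.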

[22] = molecular target: Peroxisome proliferator-activated receptor alpha (Homo sapiens) (UniProt Q07869); experiment: qHTS assay for small molecule agonists of the peroxisome proliferator-activated receptor alpha (PPARalpha) signaling pathway (AID 651778; active = well fitted curve in the direction sought with a large enough effect; an effect the other way counts as inactive or inconclusive; also: % of control where 0% means no effect); settings: PathHunter PPARalpha complementation, chemiluminescence, 6 h; stronger effect = higher value
In short: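 Enzyme-fragment complementation assay in which ligand-bound PPARalpha translocates and forms an active enzyme that generates chemiluminescence. Cells were plated overnight, exposed to compound for 6 hr at 37 C, and then given detection reagent for 60 min at room temperature.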

[23] = qHTS assay for small molecule agonists of the antioxidant response element (ARE) signaling pathway measured by Nrf2-dependant transcriptional activity (AID 720636; active = well fitted curve in the direction sought with a large enough effect in the repeat runs; an effect the other way counts as inactive or inconclusive;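 also: HepG2 cells with an ARE-driven luciferase reporter; % of control where 0% means no effect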)
In short: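 HepG2 ARE-luc reporter line, 1% dialyzed FBS; 6 hr attachment at 37 C, compound pinned in, 16 hr at 37 C/5% CO2; ONE-Glo, 30 min RT, luminescence read.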

[24] = qHTS assay for small molecule agonists of the antioxidant response element (ARE) signaling pathway measured by Nrf2-dependant transcriptional activity - cell viability counter screen (AID 720653; active = well fitted curve in the direction sought with a large enough effect in the repeat runs; an effect the other way counts as inactive or inconclusive; also: % is scaled to controls: 0 for no effect and ±100 for the full control effect); settings: ARE-bla HepG2 viability, CellTiter-Glo ATP luminescence, 16 h; max response: stronger effect = lower value
In short: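 ARE-bla HepG2 cells treated with compounds for 16 h at 37C; this counter screen measures viability as intracellular ATP by CellTiter-Glo luminescence after 30 min at room temperature.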

[25] = qHTS assay for cell viability of HEK293 cells (AID 743288; active = well fitted curve in the direction sought with a large enough effect; an effect the other way counts as inactive or inconclusive; also: % is scaled to controls: 0 for no effect and ±100 for the full control effect; nearly all actives have a fitted effect of over 50% in size); settings: ATP luminescence (CellTiter-Glo), 18 h; max response: stronger effect = lower value
In short: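 Total intracellular ATP, measured with a luciferase-coupled reagent, indicates the number of viable HEK293 cells. Exposure to test chemicals lasts 18 h at 37 C in 1,536-well format at 2,000 cells/well.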

[26] = qHTS assay for cell viability of the p53RE-bla HCT-116 cell line (AID 743292; active = well fitted curve in the direction sought with a large enough effect; an effect the other way counts as inactive or inconclusive; also: % is scaled to controls: 0 for no effect and ±100 for the full control effect; nearly all actives have a fitted effect of over 55% in size)
In short: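 Luminescent ATP quantitation (CellTiter-Glo) served as the viability read-out; reagent was added after 16 h compound exposure at 37 C and read after 30 min at room temperature. Cells: p53RE-bla HCT-116, 4,000 per well.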

[27] = molecular target: Nuclear receptor subfamily 1 group I member 2 (Rattus norvegicus) (UniProt Q9R1A7); experiment: qHTS assay for small molecule activators of the rat pregnane X receptor (rPXR) signaling pathway (AID 651751; call rule not given here; also: 0% is about no effect); settings: rPXR reporter cells, luciferase (One-Glo), 24 h
[28] = qHTS assay for small molecule activators of the human pregnane X receptor (PXR) signaling pathway (AID 720659; call rule not given here; also: 0% is about no effect)
[29] = qHTS for Inhibitors of the Functional Ribonucleoprotein Complex (vRNP) of Lymphocytic Choriomeningitis Arenaviruses (LCMV): Viability assay - alamar blue signal for LCMV Primary Screen (AID 1347085; calls by dose curve; tested in HEK293 reporter line; also: potency is read from the fitted curve at half-maximal effect; nearly all actives have a fitted effect of over 80% in size)
[30] = molecular target: Nucleoprotein (Lymphocytic choriomeningitis virus (strain Armstrong)) (UniProt P09992); experiment: qHTS for Inhibitors of the Functional Ribonucleoprotein Complex (vRNP) of Lymphocytic Choriomeningitis Arenaviruses (LCMV): LCMV Primary Screen - GLuc reporter signal (AID 1347086); also: potency is read from the fitted curve at half-maximal effect; nearly all actives have a fitted effect of over 70% in size

Thyroid hormone receptor beta (Homo sapiens), sequence (P10828 whole entry, looked up): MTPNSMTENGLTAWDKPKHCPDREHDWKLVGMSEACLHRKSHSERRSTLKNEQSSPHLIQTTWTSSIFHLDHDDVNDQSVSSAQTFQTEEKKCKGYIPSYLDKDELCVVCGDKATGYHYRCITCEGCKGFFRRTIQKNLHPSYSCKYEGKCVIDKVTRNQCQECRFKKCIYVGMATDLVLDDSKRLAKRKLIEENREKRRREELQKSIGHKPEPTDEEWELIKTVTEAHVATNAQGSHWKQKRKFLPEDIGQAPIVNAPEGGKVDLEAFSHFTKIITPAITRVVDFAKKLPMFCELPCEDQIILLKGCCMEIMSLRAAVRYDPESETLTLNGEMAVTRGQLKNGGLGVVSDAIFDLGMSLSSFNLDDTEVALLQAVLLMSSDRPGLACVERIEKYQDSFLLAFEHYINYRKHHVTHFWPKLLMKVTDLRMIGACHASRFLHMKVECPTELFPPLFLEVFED
Androgen receptor (Homo sapiens), sequence (P10275 whole entry, looked up): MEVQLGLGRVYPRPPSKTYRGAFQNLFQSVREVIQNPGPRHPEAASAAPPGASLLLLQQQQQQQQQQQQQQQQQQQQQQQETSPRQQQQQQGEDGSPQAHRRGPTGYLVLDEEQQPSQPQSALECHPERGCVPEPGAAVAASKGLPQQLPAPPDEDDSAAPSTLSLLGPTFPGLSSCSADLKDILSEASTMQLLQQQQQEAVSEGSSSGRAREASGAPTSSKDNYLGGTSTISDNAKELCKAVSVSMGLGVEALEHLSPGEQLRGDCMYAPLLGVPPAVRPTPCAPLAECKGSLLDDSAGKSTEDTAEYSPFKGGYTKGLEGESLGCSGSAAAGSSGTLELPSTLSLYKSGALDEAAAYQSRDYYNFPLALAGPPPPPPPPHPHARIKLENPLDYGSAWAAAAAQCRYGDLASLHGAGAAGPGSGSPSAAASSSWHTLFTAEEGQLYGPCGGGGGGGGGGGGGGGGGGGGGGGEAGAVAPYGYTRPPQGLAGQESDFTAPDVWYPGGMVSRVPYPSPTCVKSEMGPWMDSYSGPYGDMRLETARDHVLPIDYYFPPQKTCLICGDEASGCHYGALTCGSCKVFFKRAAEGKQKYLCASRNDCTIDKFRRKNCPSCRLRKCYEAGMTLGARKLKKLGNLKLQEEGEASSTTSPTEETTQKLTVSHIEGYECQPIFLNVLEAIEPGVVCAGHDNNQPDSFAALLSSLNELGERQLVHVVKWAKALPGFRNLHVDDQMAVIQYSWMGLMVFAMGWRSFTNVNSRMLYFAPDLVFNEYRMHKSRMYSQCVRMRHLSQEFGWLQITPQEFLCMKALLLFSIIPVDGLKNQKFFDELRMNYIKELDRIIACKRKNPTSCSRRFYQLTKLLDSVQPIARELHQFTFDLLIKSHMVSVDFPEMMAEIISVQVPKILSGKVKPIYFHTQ
Glucocorticoid receptor (Homo sapiens), sequence (P04150 whole entry, looked up): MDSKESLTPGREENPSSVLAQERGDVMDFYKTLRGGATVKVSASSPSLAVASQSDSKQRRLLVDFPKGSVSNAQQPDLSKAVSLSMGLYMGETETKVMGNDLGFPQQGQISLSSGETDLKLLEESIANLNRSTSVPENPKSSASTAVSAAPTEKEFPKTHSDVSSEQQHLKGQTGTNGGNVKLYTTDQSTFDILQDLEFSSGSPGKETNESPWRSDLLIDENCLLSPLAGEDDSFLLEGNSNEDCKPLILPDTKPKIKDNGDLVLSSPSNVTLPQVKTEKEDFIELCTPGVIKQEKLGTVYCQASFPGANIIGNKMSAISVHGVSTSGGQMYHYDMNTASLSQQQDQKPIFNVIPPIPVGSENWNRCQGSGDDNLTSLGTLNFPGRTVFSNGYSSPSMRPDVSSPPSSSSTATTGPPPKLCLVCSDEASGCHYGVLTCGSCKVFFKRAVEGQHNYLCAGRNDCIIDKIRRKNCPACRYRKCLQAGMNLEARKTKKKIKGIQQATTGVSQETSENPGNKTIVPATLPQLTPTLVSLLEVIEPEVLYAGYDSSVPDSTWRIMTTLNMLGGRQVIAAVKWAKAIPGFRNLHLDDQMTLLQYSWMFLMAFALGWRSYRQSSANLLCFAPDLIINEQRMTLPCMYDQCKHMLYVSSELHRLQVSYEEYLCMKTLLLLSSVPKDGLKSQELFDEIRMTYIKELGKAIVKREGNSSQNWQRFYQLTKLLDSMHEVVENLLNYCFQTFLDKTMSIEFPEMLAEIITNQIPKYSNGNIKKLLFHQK
Peroxisome proliferator-activated receptor gamma (Homo sapiens), sequence (P37231 whole entry, looked up): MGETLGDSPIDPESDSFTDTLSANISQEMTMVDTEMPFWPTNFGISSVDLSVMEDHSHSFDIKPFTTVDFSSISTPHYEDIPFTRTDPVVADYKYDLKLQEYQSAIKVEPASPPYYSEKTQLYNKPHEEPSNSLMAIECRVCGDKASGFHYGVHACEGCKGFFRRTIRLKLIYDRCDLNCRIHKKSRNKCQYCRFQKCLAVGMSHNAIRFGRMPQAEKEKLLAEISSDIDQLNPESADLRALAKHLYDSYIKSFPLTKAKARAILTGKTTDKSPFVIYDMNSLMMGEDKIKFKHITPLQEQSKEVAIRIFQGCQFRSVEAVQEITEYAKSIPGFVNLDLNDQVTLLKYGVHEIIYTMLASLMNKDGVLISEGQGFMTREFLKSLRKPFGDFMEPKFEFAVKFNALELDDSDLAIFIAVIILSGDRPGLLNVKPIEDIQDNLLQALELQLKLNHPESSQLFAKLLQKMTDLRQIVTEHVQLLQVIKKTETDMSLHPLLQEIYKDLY
Retinoic acid receptor RXR-alpha (Homo sapiens), sequence (P19793 whole entry, looked up): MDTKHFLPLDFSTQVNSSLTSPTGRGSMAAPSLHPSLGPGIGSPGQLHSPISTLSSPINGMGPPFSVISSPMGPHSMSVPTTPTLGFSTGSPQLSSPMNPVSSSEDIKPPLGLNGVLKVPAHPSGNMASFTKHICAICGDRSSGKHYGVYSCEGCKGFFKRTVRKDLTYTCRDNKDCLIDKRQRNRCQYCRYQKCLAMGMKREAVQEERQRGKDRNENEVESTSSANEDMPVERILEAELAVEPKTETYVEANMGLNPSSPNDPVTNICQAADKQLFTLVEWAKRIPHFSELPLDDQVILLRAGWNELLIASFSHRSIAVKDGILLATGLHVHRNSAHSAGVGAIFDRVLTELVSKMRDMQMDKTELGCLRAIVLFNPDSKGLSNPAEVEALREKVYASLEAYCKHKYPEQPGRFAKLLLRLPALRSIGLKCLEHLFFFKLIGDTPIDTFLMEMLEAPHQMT
Bile acid receptor (Homo sapiens), sequence (Q96RI1 whole entry, looked up): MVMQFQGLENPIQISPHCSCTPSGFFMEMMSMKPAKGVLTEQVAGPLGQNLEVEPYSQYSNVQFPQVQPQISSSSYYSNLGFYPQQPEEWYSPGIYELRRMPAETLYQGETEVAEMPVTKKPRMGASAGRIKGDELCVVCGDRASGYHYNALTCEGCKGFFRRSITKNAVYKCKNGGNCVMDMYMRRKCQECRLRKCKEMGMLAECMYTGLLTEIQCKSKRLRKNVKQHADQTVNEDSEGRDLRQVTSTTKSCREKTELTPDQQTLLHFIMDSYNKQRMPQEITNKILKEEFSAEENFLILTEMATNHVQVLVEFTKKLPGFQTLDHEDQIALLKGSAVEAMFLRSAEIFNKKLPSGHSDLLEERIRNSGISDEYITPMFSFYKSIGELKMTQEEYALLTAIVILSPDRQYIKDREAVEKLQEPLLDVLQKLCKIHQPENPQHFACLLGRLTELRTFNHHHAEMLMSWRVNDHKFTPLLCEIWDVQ
Peroxisome proliferator-activated receptor delta (Homo sapiens), sequence (Q03181 whole entry, looked up): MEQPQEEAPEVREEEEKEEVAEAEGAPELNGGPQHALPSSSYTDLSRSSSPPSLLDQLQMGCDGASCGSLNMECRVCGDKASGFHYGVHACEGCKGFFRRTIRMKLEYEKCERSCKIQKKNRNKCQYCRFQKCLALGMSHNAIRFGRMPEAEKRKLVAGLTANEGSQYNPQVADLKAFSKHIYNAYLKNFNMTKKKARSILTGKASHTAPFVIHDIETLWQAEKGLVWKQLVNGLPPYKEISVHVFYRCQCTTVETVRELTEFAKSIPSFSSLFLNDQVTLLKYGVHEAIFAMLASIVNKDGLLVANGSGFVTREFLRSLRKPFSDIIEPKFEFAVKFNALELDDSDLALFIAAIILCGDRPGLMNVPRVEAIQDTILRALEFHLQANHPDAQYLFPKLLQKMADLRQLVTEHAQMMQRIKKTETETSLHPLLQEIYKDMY
Nuclear receptor subfamily 1 group I member 2 (Rattus norvegicus), sequence (Q9R1A7 whole entry, looked up): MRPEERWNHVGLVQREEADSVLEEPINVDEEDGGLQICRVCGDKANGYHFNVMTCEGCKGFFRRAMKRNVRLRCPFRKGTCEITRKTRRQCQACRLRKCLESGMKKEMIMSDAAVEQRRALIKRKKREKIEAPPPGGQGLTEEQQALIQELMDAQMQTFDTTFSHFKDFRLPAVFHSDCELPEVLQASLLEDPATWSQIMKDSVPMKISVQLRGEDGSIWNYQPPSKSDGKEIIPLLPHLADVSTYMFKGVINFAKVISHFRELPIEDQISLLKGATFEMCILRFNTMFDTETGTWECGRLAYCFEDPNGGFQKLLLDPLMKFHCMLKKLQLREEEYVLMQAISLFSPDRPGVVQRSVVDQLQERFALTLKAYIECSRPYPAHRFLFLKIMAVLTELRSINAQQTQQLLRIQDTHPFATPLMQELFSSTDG
Peroxisome proliferator-activated receptor alpha (Homo sapiens), sequence (Q07869 whole entry, looked up, the tested form may be a part): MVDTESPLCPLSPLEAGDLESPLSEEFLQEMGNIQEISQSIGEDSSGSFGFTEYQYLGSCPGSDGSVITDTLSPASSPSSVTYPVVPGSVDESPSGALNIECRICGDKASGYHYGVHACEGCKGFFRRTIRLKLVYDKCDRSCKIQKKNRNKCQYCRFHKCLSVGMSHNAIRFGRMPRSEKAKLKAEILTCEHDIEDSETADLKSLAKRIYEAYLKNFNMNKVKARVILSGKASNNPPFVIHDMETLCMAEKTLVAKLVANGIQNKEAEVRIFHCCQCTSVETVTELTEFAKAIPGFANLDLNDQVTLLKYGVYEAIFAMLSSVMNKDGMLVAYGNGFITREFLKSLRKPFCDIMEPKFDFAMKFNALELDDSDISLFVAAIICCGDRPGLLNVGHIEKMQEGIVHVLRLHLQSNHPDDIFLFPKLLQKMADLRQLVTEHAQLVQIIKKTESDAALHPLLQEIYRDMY

CCc1ccc(C(=O)Nc2cc(CN3CCN(C)CC3)cc(C(F)(F)F)c2)cc1C#Cc1cnc2ccnn2c1
inactive: Potency [1]
active: Potency [2] 21.7 µM | Potency [3] 31.6 µM

CCCCOP(=O)(O)OCCCC
-2.61%: max response [17]
inactive: Potency [4] | activation [5] -1.97% | outcome [6] | Potency [7] | activation [8] -1.37% | Potency [9] | outcome [11] | outcome [12] | Potency [13] | outcome [15] | Potency [16] | max response [18] -17.7% | activity change % (negative = inhibition) [19] 3.56% | Potency [20] | activation [21] 1.33% | max response [22] -1.16% | Potency [23] | max response [24] -8.15% | max response [25] -9.76% | outcome [26] | max response [27] 5.92% | outcome [28]
24.1%: max response [10]
-20.1%: max response [14]

COc1cc2c(Nc3ccc(Cl)c(Cl)c3F)ncnc2cc1OCC1C[C@@H]2CN(C)C[C@H]2C1
active: Potency [1] 8.63 µM | Potency [29] 1.93 µM | Potency [30] 2.43 µM
